Bioassay records from PubChem.
Shown are actives, neighbours in structure and some others; about 1.9% of the full set was active somewhere.
H9c2 protect – cardioprotection against H2O2-induced cell death, primary screen, uHTS, H9c2 cells, ATPLite luminescence; H9c2 cardiomyocytes, H2O2 injury protection, 2 h; protection from H2O2 cell death, % at 20 µM; 360,000 tested, 0.63% active;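 active = compounds giving at least 50% protection of heart cells from peroxide-induced death in the single-dose screen, raw or plate-pattern-corrected value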;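 note: 0% = DMSO wells with peroxide and 100% = DMSO wells without peroxide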
PP1 counter – PP1-alpha phosphatase inhibitors, primary screen, counter-screen for PP5 inhibitor project, biochemical, fluorescence, OMFP substrate, single point. purified PP1alpha. 320,000 tested, 0.9% active. inhibition, % at 6.7 µM;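 active = inhibition above the mean inhibition of all tested compounds plus 3 SD, computed separately for each screening campaign, cut at about 15% in these data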
Target sequence (P62136 whole entry, looked up): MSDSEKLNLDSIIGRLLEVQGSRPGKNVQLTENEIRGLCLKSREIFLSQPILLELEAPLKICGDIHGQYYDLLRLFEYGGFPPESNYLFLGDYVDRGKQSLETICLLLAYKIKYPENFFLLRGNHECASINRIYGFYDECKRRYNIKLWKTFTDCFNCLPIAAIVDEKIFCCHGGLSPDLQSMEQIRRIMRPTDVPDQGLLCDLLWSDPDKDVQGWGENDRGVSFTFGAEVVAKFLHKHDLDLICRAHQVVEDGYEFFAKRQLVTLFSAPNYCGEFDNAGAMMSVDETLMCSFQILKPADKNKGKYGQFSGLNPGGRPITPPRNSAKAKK
PP5 primary – PP5 phosphatase inhibitors, primary screen, biochemical, fluorescence | Serine/threonine-protein phosphatase 5 (Homo sapiens), P53041 | inhibition, % at 6.7 µM | purified PP5c, OMFP substrate fluorescence | 320,000 tested, 0.18% active | AID 1987, 2009;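 active = inhibition above the campaign's mean inhibition across all tested compounds plus 3 SD, cut at about 9.5% in these data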;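 note: 0% = DMSO only and 100% = 100 µM cantharidin control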
ATG4B inh – ATG4B protease inhibitors, primary screen, biochemical, fluorescence, uHTS; ATG4B cleavage of LC3-PLA2, NBD-HPC fluorescence, 1 h; Cysteine protease ATG4B (Homo sapiens), Q9Y4P1; AID 504462, 2011; inhibition, % at 8.33 µM; 340,000 tested, 0.51% active; in the data active = inhibition above about 40%
ATG4B conf – ATG4B protease inhibitors, retest, confirmation, biochemical, fluorescence, single concentration; 320 tested, 92% active; AID 504757, 2011; inhibition, % at 8.33 µM; shares compounds with ATG4B inh; ATG4B protease fluorescent substrate cleavage assay; in the data active = inhibition above about 39%
PLA2 ctr – PLA2 enzyme inhibition, counter-screen for ATG4B inhibitor project, biochemical, single concentration, uHTS hits; shares compounds with ATG4B inh; purified PLA2, NBD-C6-HPC fluorescence, 45 min; inhibition, % at 8.33 µM; 1,600 tested, 66% active; AID 588402, 2011; in the data active = inhibition above about 50%
* = called active by the depositor.

Cc1[nH]c2ccccc2c1/C=C/c1nc2ccccc2c(=O)n1-c1cccc([N+](=O)[O-])c1 was read as H9c2 protect -1, PP1 counter -2, PP5 primary -1 and ATG4B inh -16.
Screening Cc1ccc2c(c1)C(=O)CC(c1ccccc1)S2 (centres undefined) returned H9c2 protect -10 and ATG4B inh 18.
For COC(CNC(=O)Cn1nc(Cc2ccncc2)c2ccccc2c1=O)OC the results were H9c2 protect -2, PP1 counter 3, PP5 primary 2 and ATG4B inh 3.
`O=C(NNC(=O)c1nc(Cl)ccc1Cl)c1ccc(F)cc1` gave H9c2 protect 17, PP1 counter 0, PP5 primary 0 and ATG4B inh 3.
CC(C)(C)N/N=C1\CC(c2ccccc2)Oc2ccccc21 (centres undefined) was read as H9c2 protect -8, PP1 counter -4, PP5 primary -2 and ATG4B inh 4.
For O=C(Nc1ccccc1-c1ccccc1)NC1CC2CCCC(C1)N2Cc1ccc(F)cc1 (centres undefined) the results were H9c2 protect 6, PP1 counter 2, PP5 primary -4, ATG4B inh 72* and PLA2 ctr 66*.
For c1ccc(-c2ccc(C(c3ccccc3)n3ccnc3)cc2)cc1 (centres undefined) the results were H9c2 protect -20, PP1 counter 16*, PP5 primary -1, ATG4B inh 41*, ATG4B conf 63* and PLA2 ctr 45.
COc1ccc(CN(C)C(=O)c2ccc3c(=O)n4c(nc3c2)CCC4)c(OC)c1 was read as H9c2 protect 0, PP1 counter -5, PP5 primary 1 and ATG4B inh -2.
Cc1ccc(S(=O)(=O)N2CCN(Cc3nc4sc5c(c4c(=O)[nH]3)CCCC5)CC2)cc1 was read as H9c2 protect 0, PP1 counter 2, PP5 primary 4 and ATG4B inh 9.
`O=c1c2ccccc2nc(/C=C/c2c[nH]c3ccccc23)n1-c1ccc([N+](=O)[O-])cc1` gave H9c2 protect 19, PP1 counter -3, PP5 primary 1, ATG4B inh 57* and PLA2 ctr 26.
`CC(=O)Nc1ccc(S(=O)(=O)Nc2nc3ccccc3nc2N2CCc3ccccc3C2)cc1` gave H9c2 protect 6, PP1 counter 0, PP5 primary 2 and ATG4B inh 25.
CCc1nc(N2CCN(C(=O)c3ccco3)CC2)c2c3c(sc2n1)CCCC3 was read as H9c2 protect 9, PP1 counter 8, PP5 primary 1, ATG4B inh 78* and PLA2 ctr 86*.
`COc1ccc(C)cc1N1C(=N)/C(=C2/Nc3ccccc3S2)C(c2ccccc2)C1=O` (centres undefined) gave H9c2 protect -3, PP1 counter 6, PP5 primary 2, ATG4B inh 50* and PLA2 ctr 29.
O=C(NNC(=S)Nc1ccc(Cl)c(Cl)c1)c1cccc([N+](=O)[O-])c1 was read as H9c2 protect -11, PP1 counter 7, PP5 primary 3, ATG4B inh 85* and PLA2 ctr 91*.
`CCCCCCSc1nnc(-c2cnn(-c3ccccc3)c2-n2cccc2)n1C` gave H9c2 protect -31, PP1 counter 10, PP5 primary 5, ATG4B inh 44* and PLA2 ctr 58*.
Cc1ccc(S(=O)(=O)N2CCOCC2)cc1NC(=O)COC(=O)c1ccc(Br)cc1 was read as H9c2 protect -3 and ATG4B inh -24.
CC1(C(=O)NS(=O)(=O)c2ccc(Cl)cc2)CCN1C(=O)c1ccc(C2CCCCC2)cc1 (centres undefined) was read as H9c2 protect -10.
`O=C(NC(=S)N(CCO)Cc1ccccc1)c1cc(Br)ccc1Cl` gave H9c2 protect 6, PP1 counter 6, PP5 primary 1 and ATG4B inh -1.
